Test results published in PubChem BioAssay AID435019 (Southern Research Specialized Biocontainment Screening …, 2010).
The campaign covered roughly 2,300 compounds. About 1,200 (52%) were called active. The set was probably picked from earlier hits. The list shows a part of the results. Measured potencies and affinities stand elsewhere. Unmarked numbers belong to inactive results. How the calls were made is not given here.

Test: mammalian cell cytotoxicity, dose response, cytotoxicity control for M. tuberculosis inhibitor project (AID 435019);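 further: 0% = background wells and 100% = vehicle-treated cells; lower values mean fewer viable cells so more cytotoxicity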
Settings: cytotoxicity counter-screen; series mostly up to 40 µM; viability: at the top concentration

Row | Structure (SMILES) | viability [%]
1 | Cn1ccnc1-c1nnn(-c2ccc(Cl)c(Cl)c2)n1 | 101
2 | CC12CCC(=O)N1C(C(=O)Nc1ccc(SC(F)F)cc1)CS2 (centres undefined) | 97.2
3 | CCn1cnc2sc(C(=O)Oc3ccc(Br)cc3)c(C)c2c1=O | 90.1
4 | COc1ccc(NC(=O)CN(C)C(=O)c2n[nH]c3ccccc23)cc1 | 87.4
5 | COc1ccccc1C1CC(c2ccc(Cl)cc2)Nc2ncnn21 (centres undefined) | 80.5
6 | CCN(CC)S(=O)(=O)c1cc(C(=O)Oc2cccc(-c3cnc4ccccc4n3)c2)ccc1Br | 93.8
7 | Cc1ccc(-c2ccc(C3C(C#N)=C(N)Oc4n[nH]c(C)c43)o2)cc1 (centres undefined) | 86.2
8 | CCc1nnc(N/N=C/c2cc(C)c(C)cc2C)n1N | 98.8
9 | COc1ccc(-c2nnn(CC(=O)OC3CCCCC3)n2)cc1OC | 102
10 | CO[C@@H]1[C@@H](OC(N)=O)[C@@H](O)C(Oc2ccc3c(O)c(NC(=O)c4ccc(O)c(CC=C(C)C)c4)c(=O)oc3c2C)OC1(C)C (some centres undefined) | 86.3
11 | O=Cc1ccc2noc(-c3ccc(Cl)cc3)c2c1 | 94.2
12 | O=C(COC(=O)C1=COCCO1)NCc1ccc(Cl)cc1 | 93.8
13 | O=S1(=O)CCC(N=Cc2ccc(-c3ccc(Cl)cc3)o2)C1 (centres undefined) | 86.9
14 | Cc1ccc2cc(C)c(N3CCN(c4ccccn4)CC3)nc2c1 | 86
15 | Cc1cc(C)c2c(CN3CCN(Cc4ccccc4)CC3)cc(=O)oc2c1C | 84.9
16 | Cc1ccc2[nH]c3c(c2c1)CN(C(=O)CN1CCN(c2ccccn2)CC1)CC3 | 82.1
17 | C#CCOCCOCCOCCNc1nc(N2CCN(C(=O)C(Cc3ccc(O)cc3)n3cc(C(N)CC(C)C)nn3)CC2)nc(N2CCN(C(=O)C(Cc3cc4ccccc4[nH]3)n3cc(C(N)Cc4ccc(O)cc4)nn3)CC2)n1 (centres undefined) | 95.6
18 | CC1(C)CN(c2ccccc2)N(C(=O)c2ccc(C#N)cc2)C1=O | 88.7
19 | CCOc1ccc(N2CC(=O)Nc3ccccc3NCC2=O)cc1 | 89.6
20 | CCOc1ccc(-n2cc(-c3ccccc3)c3c(=O)[nH]cnc32)cc1 | 84.8
21 | Cc1ccccc1-c1nc2cc(N)ccc2o1 | 89.9
22 | O=C([O-])c1ccccc1-[n+]1c(-c2ccccc2)cc(-c2ccccc2)cc1-c1ccccc1 | 101

Row | Structure (SMILES) | viability [%]
23 | Cc1nc(-c2ccc(Cl)cc2)sc1C1(C)CC(c2ccc(C#N)cc2)=NO1 (centres undefined) | 88.5
24 | CCOc1cc(C(=O)OCc2ccc(C(=O)OC)o2)cc(Br)c1OC | 96.5
25 | Cc1ccc(-c2ccnc(=S)[nH]2)cc1 | 97.5
26 | CC12CN3CCN(CC(C3)/C1=N\NC(=O)Nc1cccc(Cl)c1)C2 | 99.4
27 | CNC(CC(C)C)C(=O)NC1C(=O)NC(CC(N)=O)C(=O)NC2C(=O)NC3C(=O)NC(C(=O)NC(C(=O)O)c4cc(O)cc(O)c4-c4cc3ccc4O)C(O)c3ccc(c(Cl)c3)Oc3cc2cc(c3OC2OC(CO)C(O)C(O)C2OC2C[C@](C)(N)C(O)C(C)O2)Oc2ccc(cc2Cl)C1O (some centres undefined) | 95.1
28 | COc1cc(C)ccc1S(=O)(=O)N1CCN(C23CC4CC(CC(C4)C2)C3)CC1 | 87
29 | Brc1ccc(-c2nc3ncccn3c2Nc2ccc3c(c2)OCCO3)o1 | 96.2
30 | COC(=O)[C@@H](NC(=O)O[C@@H]1C(=O)c2ccc(OC)cc2O[C@H]1c1cccc(C(F)(F)F)c1)C(C)C | 84.6
31 | Cc1ccn2nc(S(=O)(=O)Nc3c(F)cccc3F)nc2n1 | 97.5
32 | Cc1ccc(OC(=O)CCN2C(=O)c3ccccc3C2=O)cc1C | 95.1
33 | O=[N+]([O-])c1ccc(N2CCCCC2)s1 | 94.7
34 | Cc1ccc(C)c(C2C(=O)c3ccccc3C2=O)c1 | 99.8
35 | NN(Cc1ccccc1)C(=S)Nc1ccc(Cl)c(Cl)c1 | 87.4
36 | C=C(C)C1Cc2c(C)nn(-c3nc(C)cc(C)n3)c2C1 (centres undefined) | 82.5
37 | O=C(/C=C/c1ccccc1)N1CCN(CCN2C(=O)c3cccc4cccc(c34)C2=O)CC1 | 84.9
38 | COc1ccc(C(=O)NNc2ccccc2)cc1OC | 86.6
39 | O=C(CSC1=Nc2ccccc2C2=NC(c3ccccc3)C(=O)N12)NC1CCCCC1 (centres undefined) | 92.2
40 | CN1C(=O)CC(c2ccccc2)C1=O (centres undefined) | 95.7
41 | c1ccc(NNC2=NCCCCC2)cc1 | 94.5
42 | COC(=O)c1ccc(NC(=S)NC(=O)C2CCC2)cc1 | 96.1
43 | COc1cc(/C=C/c2cc[n+](C)cc2)ccc1OCC(=O)Nc1ccc(Cl)c(Cl)c1 | 96
44 | CC1(c2ccc(Cl)c(Cl)c2)NC(=S)N2C1NC(=S)N2c1ccccc1 (centres undefined) | 91.4

Row | Structure (SMILES) | viability [%]
45 | Cc1cc(-c2ccc(Cl)cc2)c2cnn(C(C)C)c2n1 | 88.4
46 | Cc1ccc(-c2nc3ccsc3c(=O)o2)cc1 | 88.2
47 | COC(=O)C(C)Oc1ccc(-c2nccc(-c3ccccn3)n2)cc1 (centres undefined) | 102
48 | CCCCSCCCNC(=O)c1cn(CC)c2ccc(S(=O)(=O)N3CCOCC3)cc2c1=O | 92.9
49 | COc1ccc(C(=O)C[n+]2ccc3c(c2)nc(-c2cc(OC)c(OC)cc2OC)n3C)cc1 | 101
50 | Nc1nc(CN2CCN(c3ccccc3F)CC2)nc(N2CCCc3ccccc32)n1 | 91.2
51 | CCCc1cc(-c2nc(-c3ccc(Br)cc3)cs2)ccn1 | 87.4
52 | CC(=O)c1cccc(NC(=O)C2C3C=CC(C3=C(c3ccccc3)c3ccccc3)C2C(=O)O)c1 (centres undefined) | 95.7
53 | CCOc1ccc(NC(=O)CSc2nc(O)c(C)c(=O)n2-c2ccc(F)cc2)cc1 | 91.2
54 | COc1cccc(C(=O)NC2CC3CCCC(C2)N3CC(=O)Nc2ccc(N(C)C)cc2)c1 (centres undefined) | 82.4
55 | Cc1ccc2c(c1)c1c3n2CCN=C3CCC1 | 87.1
56 | CC(C)Nc1nc(NC(C)C)nc(N(C)N)n1 | 91.6
57 | CCOc1cccc(C=Nc2cc(C)cc(C)c2O)c1O | 96.3
58 | O=[N+]([O-])c1cc(-c2ccc(/C=N\n3cnnc3)o2)cc([N+](=O)[O-])c1 | 91.3
59 | O=[N+]([O-])c1ccc(-c2ccc(/C=N/c3c(-c4ccco4)nc4ccccn34)o2)cc1 | 90.6
60 | CCCCCC1CC(CC(=O)NC(=S)Nc2ccc([N+](=O)[O-])cc2)C(=O)O1 (centres undefined) | 92.9
61 | CCOC(=O)C(C)Sc1ncnc2c1nnn2-c1ccc(F)cc1 (centres undefined) | 94.5
62 | COc1ccc(-c2ccc(C#N)c(SCC(=O)OCc3ccccc3)n2)cc1OC | 88.4
63 | CC1(C)C2CCC1(C)C(OCC[N+](C)(C)CC(=O)OC1CCCCC1)C2 (centres undefined) | 101
64 | CC(=O)CCSc1ncnc2sc(-c3ccccc3)cc12 | 89.4
